HPGD block = qHTS Assay for Inhibitors of HPGD (15-Hydroxyprostaglandin Dehydrogenase); purified HPGD, NADH fluorescence kinetic, PGE2 substrate; Potency, µM, most hits filed as inhibitors; 4.3% of 150,000 active; AID 894, 2007
Target sequence (P15428 whole entry, looked up): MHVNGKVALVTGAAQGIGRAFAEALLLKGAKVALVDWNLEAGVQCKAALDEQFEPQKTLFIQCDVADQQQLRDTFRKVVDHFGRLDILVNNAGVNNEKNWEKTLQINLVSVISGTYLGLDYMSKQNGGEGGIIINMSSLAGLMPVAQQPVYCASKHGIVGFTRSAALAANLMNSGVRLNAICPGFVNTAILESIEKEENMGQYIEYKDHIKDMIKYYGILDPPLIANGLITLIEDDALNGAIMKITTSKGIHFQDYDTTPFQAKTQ
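NADH formation kinetics: reaction with 30 uM PGE2 and 1 mM NAD+ (final), 20 nM enzyme, Tris-HCl pH 8 with Tween 20, after 15 min compound preincubation at room temperature. Fluorescence change, last versus first of five reads.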
Tau fluor cs = Counterscreen qHTS for Inhibitors of Tau Fibril Formation, Fluorescence Polarization; tau K18 P301L Alexa594 fluorescence, heparin fibrillization; Potency, µM (highest dose often 57.7 µM); 0.93% of 280,000 active; AID 1463, 2008; active means well fitted curve in the direction sought with a large enough effect; inconclusive means small, poorly fitted or top-dose-only effect, or another doubt; inactive means no such curve, though single readings can be large; an effect the other way counts as inactive or inconclusive; further: nearly all actives have a fitted effect of over 55% in size
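Human K18 P301L tau (15 uM unlabeled plus 0.24 uM Alexa 594-labeled, final) in 100 mM sodium acetate pH 7 was mixed with compound and 20 uM heparin and incubated 6 hr at 37 C.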
Tau fibril ThT = qHTS for Inhibitors of Tau Fibril Formation, Thioflavin T Binding; Microtubule-associated protein tau (Homo sapiens), P10636; recombinant tau K18 P301L (four-repeat tau fragment), heparin-induced fibrillization, ThT fluorescence; Potency, µM (top dose mostly 57.4 µM), most hits filed as inhibitors; 2.1% of 270,000 active; AID 1460, 2008; active means well fitted curve in the direction sought with a large enough effect; inconclusive means small, poorly fitted or top-dose-only effect, or another doubt; inactive means no such curve, though single readings can be large; an effect the other way counts as inactive or inconclusive; further: nearly all actives have a fitted effect of over 55% in size
Target sequence (P10636 561-689 P618L limits assumed): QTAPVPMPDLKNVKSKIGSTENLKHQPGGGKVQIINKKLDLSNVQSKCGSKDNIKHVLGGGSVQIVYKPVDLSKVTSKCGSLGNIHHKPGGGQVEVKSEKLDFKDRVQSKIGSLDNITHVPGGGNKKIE
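Heparin-induced (20 uM) aggregation of recombinant human K18 P301L tau, 15 uM unlabeled with 0.24 uM labeled, pH 7 acetate buffer, 6 hr at 37 C with compound. Fibrils quantified by 30 uM ThT fluorescence after 1 hr ambient incubation.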
KDM4E inh = qHTS Assay for Inhibitors of Human Jumonji Domain Containing 2E (JMJD2E) | Lysine-specific demethylase 4E (Homo sapiens), B2RXH2 | JMJD2E catalytic domain, FDH-coupled NADH fluorescence (FDH is formaldehyde dehydrogenase) | Potency, µM (highest dose often 57.1 µM), usual class: inhibitors | 1.6% of 230,000 active; further: nearly all actives have a fitted effect of over 50% in size
Target sequence (B2RXH2 1-337 limits assumed): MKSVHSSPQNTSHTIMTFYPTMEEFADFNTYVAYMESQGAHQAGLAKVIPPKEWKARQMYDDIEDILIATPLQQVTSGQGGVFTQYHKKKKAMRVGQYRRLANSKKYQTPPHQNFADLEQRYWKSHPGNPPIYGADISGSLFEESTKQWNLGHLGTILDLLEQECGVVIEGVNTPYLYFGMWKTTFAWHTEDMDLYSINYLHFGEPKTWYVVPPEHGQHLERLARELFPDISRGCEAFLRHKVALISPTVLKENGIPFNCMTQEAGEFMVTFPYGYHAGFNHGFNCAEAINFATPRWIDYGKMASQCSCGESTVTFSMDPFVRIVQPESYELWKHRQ
Tau fibril FP = qHTS for Inhibitors of Tau Fibril Formation, Fluorescence Polarization | K18 P301L tau heparin fibrillization, Alexa594 FP, 6 h | Microtubule-associated protein tau (Homo sapiens), P10636 | Potency, µM (titrated, usually from 57.7 µM), actives largely listed as inhibitors | 0.39% of 280,000 active; active means well fitted curve in the direction sought with a large enough effect; inconclusive means small, poorly fitted or top-dose-only effect, or another doubt; inactive means no such curve, though single readings can be large; an effect the other way counts as inactive or inconclusive; further: nearly all actives have a fitted effect of over 55% in size
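FP of Alexa 594-tau after heparin (20 uM) induction. Substrate: human K18 P301L, 15 uM unlabeled, 0.24 uM labeled. Buffer 100 mM sodium acetate pH 7. 6 hr, 37 C.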
ALDH1A1 inh = qHTS Assay for Inhibitors of Aldehyde Dehydrogenase 1 (ALDH1A1). Aldehyde dehydrogenase 1A1 (Homo sapiens), P00352. Purified ALDH1A1, NADH fluorescence, propionaldehyde substrate. Potency, µM (titrated, usually from 75.3 µM), actives largely listed as inhibitors. 7.3% of 220,000 active
Large screens that a line does not name were inactive; [ ] = remark or other dose. In the library only some 9.9% were active in any assay of this set; here they are far more common. Unless noted, the call rests on the fitted dose curve; in most records, active means well fitted inhibition curve with a large enough effect (not every such curve was filed as active); inconclusive means small, poorly fitted or top-dose-only effect, or another doubt; inactive means no such curve, though single readings can be large or run the other way.

CCOc1cccc2cc(C(=O)Nc3ccccc3-c3ccccc3)c(=O)oc12	ALDH1A1 inh 0.14µM
O=C(Oc1ccc2c(=O)c(Cl)coc2c1)c1cccnc1	Tau fibril ThT inconclusive, KDM4E inh inconclusive, ALDH1A1 inh 20µM
FC(F)(F)c1cccc(NC(=S)NNC(=S)Nc2ccc(Cl)cc2)c1	Tau fluor cs 8.9µM[quencher], KDM4E inh inconclusive, Tau fibril FP inconclusive (no result: HPGD block, Tau fibril ThT, ALDH1A1 inh)
O=C1CC(N2CCN(c3ccccc3Cl)CC2)C(=O)N1c1ccc(F)cc1 (stereo not given)	none
Cc1ccc(S(=O)(=O)C2(C(=O)N3CCCCCC3)CC2)cc1	HPGD block 13µM, ALDH1A1 inh 7.1µM
COc1ccc(CCNC(=O)Cn2c(=O)n(-c3ccc(F)cc3F)c(=O)c3sccc32)cc1OC	ALDH1A1 inh inconclusive (no result: HPGD block)
C=CCN1c2ccccc2[C@]23C[C@@H](C(=O)OC)N(C(=O)COCc4ccccc4)C2=NC(C(=O)OC)=C(C(=O)OC)[C@H]13	none
CCOC(=O)N1CCN(C(=O)CN(C2CCCCC2)S(=O)(=O)c2ccc(C)cc2)CC1	ALDH1A1 inh 7.1µM
Cc1cc(C)nc(N(C#N)Cc2ccccc2Cl)n1	ALDH1A1 inh 14.1µM
CN1C=CC=C/C1=C1\SC(=S)N(C2CCCCC2)C1=O	Tau fibril ThT inconclusive, ALDH1A1 inh 14.1µM
CN(C)Cc1ccccc1-c1nccc(NCc2cccs2)n1	none
N#CCSCC(=O)Nc1ccccc1	none
CCCCC1=CC2=CC(=O)C(C)(OC(=O)CC)C(=O)C2=CN1CCc1c[nH]c2ccccc12 (stereo not given)	Tau fibril ThT inconclusive
CC(=O)Nc1ccc(Nc2cc(-c3ccccc3)nc3ncnn23)cc1	none (no result: HPGD block)
COc1ccc(N2C(=O)CC(NC3CCCCNC3=O)C2=O)cc1 (stereo not given)	ALDH1A1 inh 20µM
CC(C)(C)OC(=O)N1CCC(C(=O)N2CCCCCC2)CC1	HPGD block 14µM
O=C(c1nnsc1S(=O)c1ccc(Cl)cc1)N1CCOCC1 (stereo not given)	Tau fibril ThT inconclusive, Tau fibril FP inconclusive, ALDH1A1 inh 7.08µM (no result: HPGD block)
CS(=O)(=O)N1CCN(c2ccccc2NC(=S)NC(=O)c2ccccc2[N+](=O)[O-])CC1	Tau fluor cs inconclusive, ALDH1A1 inh 0.71µM (no result: HPGD block)
COc1ccccc1NC(=O)CN1CC(=O)Nc2ccccc21	KDM4E inh inconclusive, ALDH1A1 inh 3.5µM (no result: HPGD block)
O=C(CCCn1c(=O)[nH]c2cc(Cl)ccc2c1=O)NCC1CCCO1 (stereo not given)	none
CCCC(C(=O)O)N1C(=O)/C(=C2\C(=O)N(C)c3ccccc32)SC1=S (stereo not given)	HPGD block 25.1µM, Tau fibril ThT inconclusive
Cc1nc(-c2coc3c(O)c(O)ccc3c2=O)cs1	Tau fluor cs inconclusive, Tau fibril ThT inconclusive, KDM4E inh 7.1µM
CS(=O)(=O)N(CC(N)=O)Cc1ccc(Cl)cc1	none
O=C(CCc1ccccc1)NC1CC(=O)N(c2ccccc2)C1 (stereo not given)	none (no result: HPGD block, KDM4E inh, ALDH1A1 inh)
Cc1cc(C)c(C)c(S(=O)(=O)NCc2ccc(C(=O)N3CCCCC3)cc2)c1C	HPGD block 2µM, Tau fibril ThT inconclusive, ALDH1A1 inh inconclusive
COc1ccc(C(=O)COC(=O)C(CCCCN2C(=O)C3C4C=CC(C4)C3C2=O)N2C(=O)C3C4C=CC(C4)C3C2=O)cc1 (stereo not given)	ALDH1A1 inh 10µM
O=C(CCl)NC(=O)NC12CC3CC(CC(C3)C1)C2	ALDH1A1 inh 7.9µM
CCN(CC)S(=O)(=O)c1ccc2oc(C(=O)N(C)Cc3ccccc3)c(C)c2c1	none (no result: HPGD block, KDM4E inh, ALDH1A1 inh)
CCSC1=N/C(=C\c2ccc(C(=O)O)cc2)C(=O)S1	none
CCCC(C(=O)NCC1CCCO1)N(Cc1ccco1)C(=O)CNS(=O)(=O)c1ccccc1 (stereo not given)	ALDH1A1 inh 11.2µM
Cc1cccc(C(=O)NC(=S)Nc2ccccc2C(=O)O)c1	KDM4E inh inconclusive, ALDH1A1 inh inconclusive (no result: HPGD block)
COc1cc(/C=N/Nc2ccccc2[N+](=O)[O-])cc(OC)c1O	none (no result: HPGD block)
Cc1nnc(NC(=O)CC(CN(C)S(=O)(=O)c2ccccc2)c2ccccc2)s1 (stereo not given)	ALDH1A1 inh inconclusive
O=C(NCCc1cn2ccsc2n1)c1cccs1	HPGD block 25µM, ALDH1A1 inh inconclusive
O=S(=O)(Nc1ccc(F)cc1F)c1ccc(-n2cccn2)cc1	none (no result: HPGD block, KDM4E inh, ALDH1A1 inh)
Cc1ccc(NC(=O)c2ccc(F)c(S(=O)(=O)NCCc3ccccc3)c2)cc1F	Tau fluor cs 7.1µM[quencher], Tau fibril FP 25µM (no result: HPGD block, KDM4E inh, ALDH1A1 inh)
O=C(CC1C(=O)NCCN1CC1CCCCC1)NCc1cc(F)ccc1F (stereo not given)	ALDH1A1 inh inconclusive (no result: HPGD block)
CC(C)(C)c1ccc(C(=O)N2CCNCC2)cc1	HPGD block inconclusive
Cc1cccc(C(=O)NC(=S)Nc2ccccc2C(F)(F)F)c1	Tau fibril FP inconclusive, ALDH1A1 inh 18µM
Cc1c(-c2ccc(Br)cc2)nc2ccccn12	Tau fibril ThT inconclusive, KDM4E inh inconclusive (no result: HPGD block)
O=C1C=C(NCc2ccc3c(c2)OCO3)CC(c2ccccc2)C1 (stereo not given)	ALDH1A1 inh inconclusive (no result: HPGD block)
Cc1ccccc1NC(=O)Cn1nnc(S(=O)(=O)c2ccc(C(C)(C)C)cc2)c1N	none
Cc1cccc(C(=O)Nc2cccc(OC(=O)c3cccc(C)c3)c2)c1	Tau fluor cs inconclusive, Tau fibril FP inconclusive
S=c1[nH]nc(-c2ccccc2)n1/N=C/c1ccc(-c2ccccc2Cl)o1	HPGD block 3.2µM
COc1ccc(/C=N\Nc2ccccc2[N+](=O)[O-])c(C(=O)O)c1OC	Tau fibril ThT inconclusive (no result: HPGD block)
Cc1cc(OC(C)C)nc(-c2ccccc2O)n1	Tau fibril ThT inconclusive, Tau fibril FP inconclusive
Cc1cc(C(=O)Nc2ccccc2C(F)(F)F)no1	none
COc1ccc(CSc2nncn2C)cc1[N+](=O)[O-]	ALDH1A1 inh 20µM
COC(=O)/C(=N\Nc1ccc(Cl)cc1)Sc1nnc(-c2ccc(OC)cc2)n1C	Tau fibril FP inconclusive
